This is an account of results in the supplement of paper PMC6555819.

In this assay the test system is LXRa homodimer (NR concentration 270 nM). Briefly: PBM binding z-score (relative to random genomic background probes); higher = stronger binding; sequences stand for … in GC…GCGATTGACAGCGTAGAATGAAGG
Summed up: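 Antibodies against each partner of ligand-free nuclear receptor dimers (one per run) detected binding on custom Agilent 4×180K protein-binding microarrays after 1 h incubation. The double-stranded probes had 34-nt variable regions carrying direct-repeat seeds, single-nucleotide variants, half-site ablations and random human genomic background sequences. Binding z-scores, from regression-normalized fluorescence, use the random background probes as reference.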
CCTAGTTGGTCAAAGTCACACACGCTATAGGTAC gave a PBM binding z-score of 0.567. The figure for CCTAGTTGGTCGAGGTCACACACGCTATAGGTAC is 2.35. In the case of GATACAGGGTCAAGGCCAGAGTTCGCGTATTGAT, the PBM binding z-score amounted to 0.289. The same measure for CCAACTAGGTCAAGGACAGTGAATCTCCGCACGC: 0.634.

The sequence TCTTGTAGATCAGCATGTTAAGAAAGCTGGCCAA yielded a PBM binding z-score of -0.479. The same measure for ACTTACGGGTCAACGAGGTTATAGCGCGCGTATA: 0.711; for CGTCCAAGGTCAAAGATCAGTGAAGAGATGACGG: 0.528. The figure for CCTTACGGGTCGAGGTTATAGCACGGGTGGTACG is -0.211; for GCTGACAGGTGAAACGCAGGTAACTCAGGGTGGC it is -0.763. The figure for CCTACTGGTCCACGAAAGGTCATTGATTCAGTGA is 5.19; for CCAACTGGGGCAAGGTTACCATAACGCACAGCCA it is -0.0339. As for GCTGCTAGGTCAGGTTGGTCACCTAACGGGTACG, the PBM binding z-score was -0.299.

Sequence CCGACTGGGGCAAAGGGTACCATACTCAGTACGA gave a PBM binding z-score of -0.41.

With ATCTCTAGGTAAGACTAAGTTCAGTGAAGAACGC, the PBM binding z-score was determined as 0.705. The figure for TCTATTAGTTTATTAGGGCAACCGAAACAGCGGA is 1.69; for CCTTACGGGCCACTCCAGGTTATAGCATCGGAGT it is 0.439.

In the case of TCTTGTAGATCAAGCACGTTAAGAAAGCCTGAGT, the PBM binding z-score was -0.171.
